{"source": "ChEMBL document CHEMBL3988442", "about": "“University of Dundee, Small-Polar-MMV Screening Library” (2021)", "note": "The campaign covered roughly 48,000 compounds. About 13,000 (27%) showed an effect of 50% or more. The list shows a part of the results.", "data": [{"tested_on": "Wolbachia pipientis", "assay": "Anti-Wolbachia Cell-Based Screen", "type": "functional", "design": "scale not given: in the data most compounds retested in dose-response had high values", "conditions": "5 µM", "units": {"Percent Effect": "%"}, "values": [{"smiles": "CNC(=O)c1cccc(NCCOc2ccc(CC#N)cc2)c1C", "Percent Effect": 12.16}, {"smiles": "Cc1cc(C)n(-c2ccc(N3CCC4(CC3)OCC(C)O4)nc2)n1", "note": "(configuration not stated)", "Percent Effect": 14.39}, {"smiles": "Cc1nc(CCC(=O)NCC(N)=O)cc(C2CCNCC2)n1", "Percent Effect": 128.9}, {"smiles": "O=C(NC[C@H]1OC[C@@H](NC2CCC(F)(F)CC2)[C@@H]1O)N1CCOCC1", "Percent Effect": -13.75}, {"smiles": "COCc1cccc(S(=O)(=O)NCc2cnn(C)c2C)c1", "Percent Effect": 10.62}, {"smiles": "COc1ccc(C(C)NC(=O)NCCc2ccc(C)nc2)c(OC)c1", "note": "(configuration not stated)", "Percent Effect": 8.171}, {"smiles": "Cc1nc(CN2CCc3cc(C(=O)O)c(N(C)C)nc3CC2)cs1.O=C(O)C(F)(F)F.O=C(O)C(F)(F)F", "Percent Effect": 99.11}, {"smiles": "CC(=O)N1CCN([C@@H]2CC[C@@H](N(C)C(=O)C3CCCCC3)[C@H]2O)CC1", "Percent Effect": 97.43}, {"smiles": "Cn1nc(CNC(=O)C2CCC2)cc1C1CC1", "Percent Effect": 172.6}, {"smiles": "CC(C)CN1Cc2cccc(NC(=O)Cc3ccon3)c2C1", "Percent Effect": -9.701}, {"smiles": "Cc1c(CS(C)(=O)=O)cccc1NC(=O)CC1CCCC1", "Percent Effect": -14.57}, {"smiles": "CCN(CC1COc2ccccc2O1)C(=O)C1=NN(C)C(=O)CC1", "note": "(configuration not stated)", "Percent Effect": 17.44}, {"smiles": "O=C(CN1CCCC1Cn1cncn1)NCCOc1cccc(F)c1", "note": "(configuration not stated)", "Percent Effect": 0.2795}, {"smiles": "O=C(CSCc1ccncc1)NCC1CCN(C2CC2)C1", "note": "(configuration not stated)", "Percent Effect": 13.02}, {"smiles": "COc1c(C2CCCN2c2ncnc3sccc23)c(C)nn1C", "note": "(configuration not stated)", "Percent Effect": -10.8}, {"smiles": "Cc1ccc(OC(C)CNC(=O)c2c[nH]nn2)cc1", "note": "(configuration not stated)", "Percent Effect": 4.97}, {"smiles": "CC(C)CS(=O)(=O)N1C[C@H]2C[C@H](C(=O)N(C)C)[C@@H](C1)O2", "Percent Effect": 117.8}, {"smiles": "COc1ccccc1OCc1cc(C(=O)N2CCC(NC(C)=O)C2)n[nH]1", "note": "(configuration not stated)", "Percent Effect": -14.62}, {"smiles": "Cn1cc(-c2ncc3c(c2C(=O)O)CCN(CC2CC2)C3)cn1.O=C(O)C(F)(F)F.O=C(O)C(F)(F)F", "Percent Effect": 86.35}, {"smiles": "CS(=O)(=O)NCC1OCCc2cn(CC3CC3)nc21", "note": "(configuration not stated)", "Percent Effect": -2.199}, {"smiles": "COc1ccccc1[C@@H]1CN(Cc2nccn2C)C[C@H]1C(=O)O", "Percent Effect": -20.61}, {"smiles": "CC(=O)N1CC(=O)N(c2cnn(C)c2)CC12CCN(Cc1ccsc1)C2.O=C(O)C(F)(F)F.O=C(O)C(F)(F)F", "note": "(configuration not stated)", "Percent Effect": 4.027}, {"smiles": "O=C(CN1CCCC1)N1CCCC(CNS(=O)(=O)Cc2ccccc2)C1", "note": "(configuration not stated)", "Percent Effect": 16.47}, {"smiles": "N#Cc1ccnc(N2CCN(CC(O)c3ccccc3)CC2)c1", "note": "(configuration not stated)", "Percent Effect": -34.32}, {"smiles": "Cc1oc(-c2ccco2)nc1CC(=O)N1CCC(CCO)C1", "note": "(configuration not stated)", "Percent Effect": 7.972}, {"smiles": "CCCN1C(=O)C2(CCCCC2)NC1c1c[nH]nc1-c1cccnc1", "note": "(configuration not stated)", "Percent Effect": -6.37}, {"smiles": "CC(C)CN1CCn2c(nc3cc(C(=O)NC(C)C)ccc32)C1", "Percent Effect": 121.2}, {"smiles": "Cc1cnn(CCNCC(=O)NCc2ccccc2)c1", "Percent Effect": 3.726}, {"smiles": "O=C(NC1CC1)c1nc2c(s1)CCCN2c1ccccc1", "Percent Effect": 3.118}, {"smiles": "CCN(Cc1ccc2c(c1)OCO2)c1ncc(S(N)(=O)=O)s1", "Percent Effect": -18.45}, {"smiles": "CN(C(=O)C1CCCCC1)[C@@H]1CCC[C@@H](N2CCOCC2)[C@@H]1O", "Percent Effect": 5.741}, {"smiles": "O=C([C@@H]1COC[C@H]2CN(CC3CCCC3)C[C@H]21)N1CCOCC1", "Percent Effect": -6.22}]}]}
